# Assay results published in article PMC7862700, “An all-to-all approach to the identification of sequence-specific readers for epigenetic DNA modifications on cytosine”.
# Legend:
# Test in all cases: DAPPL (digital affinity profiling via proximity ligation, sequencing); 10 mM Tris-HCl pH 7.5, 50 mM NaCl, 1 mM DTT, 4% glycerol, room temperature, 30 min; GST-TFs on glutathione beads, 16-mer random dsDNA library, 0.1% formaldehyde crosslink after washing; high values mean tight binding
# [1] = target: T1, FLI1 (Homo sapiens, UniProt Q01543 1-452); conditions: protein: recombinant; tags: N-terminal GST; dsDNA, one strand shown
# T1 sequence: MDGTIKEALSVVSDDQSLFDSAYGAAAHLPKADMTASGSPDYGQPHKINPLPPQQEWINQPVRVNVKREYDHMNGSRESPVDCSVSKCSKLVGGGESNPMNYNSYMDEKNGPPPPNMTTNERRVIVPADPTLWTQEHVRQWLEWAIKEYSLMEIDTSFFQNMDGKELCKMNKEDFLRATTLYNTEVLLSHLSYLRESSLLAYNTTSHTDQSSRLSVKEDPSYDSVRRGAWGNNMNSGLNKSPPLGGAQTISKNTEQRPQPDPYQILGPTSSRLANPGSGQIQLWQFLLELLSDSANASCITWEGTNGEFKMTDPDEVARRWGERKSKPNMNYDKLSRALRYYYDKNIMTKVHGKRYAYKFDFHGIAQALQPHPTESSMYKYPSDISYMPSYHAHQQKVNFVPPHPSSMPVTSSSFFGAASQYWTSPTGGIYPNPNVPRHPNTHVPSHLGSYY
# Outline: (§1)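 Binding signal is defined as a hexamer's read frequency for one factor over its frequency for the tag-only sample. To obtain reads, GST-fused human transcription factors were expressed in yeast, captured on glutathione beads, barcoded with DNA and pooled with that sample. Pools met 200 nmole of a 16-mer random double-stranded DNA library in Tris/NaCl/DTT/glycerol buffer for 30 min at room temperature before washing, 0.1% formaldehyde crosslinking, proximity ligation (BsaI/T4 ligase, 1 h, 37 °C), PCR and Illumina NextSeq500 sequencing.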
# [2] = target: T2, ELK1 (Homo sapiens, UniProt P19419 1-428); conditions: protein: recombinant; tags: N-terminal GST; dsDNA, one strand shown
# T2 sequence: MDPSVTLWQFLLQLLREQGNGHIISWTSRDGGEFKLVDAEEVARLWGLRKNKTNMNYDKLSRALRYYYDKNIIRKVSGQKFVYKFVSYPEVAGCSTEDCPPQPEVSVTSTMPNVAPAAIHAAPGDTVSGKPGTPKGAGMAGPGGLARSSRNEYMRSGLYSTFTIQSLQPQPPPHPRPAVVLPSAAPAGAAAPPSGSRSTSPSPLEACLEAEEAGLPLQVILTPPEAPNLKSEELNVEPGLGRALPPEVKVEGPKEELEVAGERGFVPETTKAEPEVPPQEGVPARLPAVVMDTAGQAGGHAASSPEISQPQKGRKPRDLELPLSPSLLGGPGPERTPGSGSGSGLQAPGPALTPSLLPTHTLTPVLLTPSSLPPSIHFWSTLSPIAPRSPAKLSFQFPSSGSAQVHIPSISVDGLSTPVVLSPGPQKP
# Outline: as §1
# [3] = target: T3, GABPA (Homo sapiens, UniProt Q06546 1-454); conditions: protein: recombinant; tags: N-terminal GST; dsDNA, one strand shown
# T3 sequence: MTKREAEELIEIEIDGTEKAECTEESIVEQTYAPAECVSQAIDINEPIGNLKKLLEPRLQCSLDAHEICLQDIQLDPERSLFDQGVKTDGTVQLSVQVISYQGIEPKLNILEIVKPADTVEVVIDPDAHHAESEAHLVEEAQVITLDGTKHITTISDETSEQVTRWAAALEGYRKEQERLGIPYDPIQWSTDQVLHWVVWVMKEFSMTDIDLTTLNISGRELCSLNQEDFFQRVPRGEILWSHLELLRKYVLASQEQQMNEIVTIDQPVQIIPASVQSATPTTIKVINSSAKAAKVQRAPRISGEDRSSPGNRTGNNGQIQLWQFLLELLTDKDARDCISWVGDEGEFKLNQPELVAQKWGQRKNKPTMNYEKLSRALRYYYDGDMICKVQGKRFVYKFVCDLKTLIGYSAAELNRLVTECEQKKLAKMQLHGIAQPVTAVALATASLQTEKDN
# Outline: as §1
# [4] = target: T4, ERG (Homo sapiens, UniProt P11308 1-479); conditions: protein: recombinant; tags: N-terminal GST; dsDNA, one strand shown
# T4 sequence: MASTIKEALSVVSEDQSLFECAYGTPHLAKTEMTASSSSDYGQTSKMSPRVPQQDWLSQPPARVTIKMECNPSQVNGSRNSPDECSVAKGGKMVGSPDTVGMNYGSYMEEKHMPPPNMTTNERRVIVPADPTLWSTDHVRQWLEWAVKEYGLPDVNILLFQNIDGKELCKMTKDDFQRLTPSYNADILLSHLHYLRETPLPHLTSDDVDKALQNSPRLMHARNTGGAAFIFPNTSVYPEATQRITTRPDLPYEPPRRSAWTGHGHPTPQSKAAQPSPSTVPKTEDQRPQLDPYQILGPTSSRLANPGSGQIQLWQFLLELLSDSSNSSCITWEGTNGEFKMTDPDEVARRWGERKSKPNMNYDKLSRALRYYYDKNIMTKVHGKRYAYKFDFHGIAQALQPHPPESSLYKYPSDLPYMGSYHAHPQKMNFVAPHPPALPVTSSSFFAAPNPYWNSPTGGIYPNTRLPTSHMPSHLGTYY
# Outline: as §1
# [5] = target: ELF1 (Homo sapiens, UniProt P32519 1-619); conditions: protein: recombinant; tags: N-terminal GST; dsDNA, one strand shown
# ELF1, sequence (P32519 whole entry): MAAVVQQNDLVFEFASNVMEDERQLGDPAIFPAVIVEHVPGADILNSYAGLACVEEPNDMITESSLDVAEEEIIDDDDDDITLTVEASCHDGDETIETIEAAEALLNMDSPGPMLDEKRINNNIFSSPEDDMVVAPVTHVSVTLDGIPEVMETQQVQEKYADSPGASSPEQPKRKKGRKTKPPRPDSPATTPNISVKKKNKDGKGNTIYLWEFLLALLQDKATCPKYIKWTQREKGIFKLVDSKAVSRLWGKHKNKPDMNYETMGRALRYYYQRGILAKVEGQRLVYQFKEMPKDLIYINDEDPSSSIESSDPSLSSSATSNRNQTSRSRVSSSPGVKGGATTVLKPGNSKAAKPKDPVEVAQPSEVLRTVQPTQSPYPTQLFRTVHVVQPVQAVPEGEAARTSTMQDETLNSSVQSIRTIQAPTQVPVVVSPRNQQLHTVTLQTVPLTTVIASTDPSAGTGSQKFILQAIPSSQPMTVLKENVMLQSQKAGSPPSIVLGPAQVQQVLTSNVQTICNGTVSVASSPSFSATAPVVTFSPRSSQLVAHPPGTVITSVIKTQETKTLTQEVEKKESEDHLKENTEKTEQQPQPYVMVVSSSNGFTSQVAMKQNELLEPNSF
# Outline: as §1
# [6] = target: T5, EHF (Homo sapiens, UniProt Q9NZC4 1-300); conditions: protein: recombinant; tags: N-terminal GST; dsDNA, one strand shown
# T5 sequence: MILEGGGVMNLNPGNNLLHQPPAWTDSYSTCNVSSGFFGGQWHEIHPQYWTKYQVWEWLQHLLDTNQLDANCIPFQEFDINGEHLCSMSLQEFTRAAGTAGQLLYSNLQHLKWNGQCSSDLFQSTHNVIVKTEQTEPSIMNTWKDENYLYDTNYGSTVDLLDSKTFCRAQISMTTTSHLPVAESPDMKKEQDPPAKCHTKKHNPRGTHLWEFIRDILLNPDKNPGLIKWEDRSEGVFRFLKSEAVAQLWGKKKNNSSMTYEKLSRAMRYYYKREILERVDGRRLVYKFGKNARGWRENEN
# Outline: as §1
# [7] = target: SPI1 (Homo sapiens, UniProt P17947 1-270); conditions: protein: recombinant; tags: N-terminal GST; dsDNA, one strand shown
# Outline: as §1
# [8] = target: SPIB (Homo sapiens, UniProt Q01892 1-262); conditions: protein: recombinant; tags: N-terminal GST; dsDNA, one strand shown
# SPIB, sequence (Q01892 whole entry): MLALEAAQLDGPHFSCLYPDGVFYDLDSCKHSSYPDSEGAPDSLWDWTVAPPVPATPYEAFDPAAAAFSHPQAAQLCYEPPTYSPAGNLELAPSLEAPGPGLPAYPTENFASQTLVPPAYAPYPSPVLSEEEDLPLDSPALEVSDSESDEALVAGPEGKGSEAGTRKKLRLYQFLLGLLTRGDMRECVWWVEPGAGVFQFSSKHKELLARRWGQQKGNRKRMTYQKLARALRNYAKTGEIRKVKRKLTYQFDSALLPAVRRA
# Outline: as §1
# [9] = target: T6, ELK3 (Homo sapiens, UniProt P41970 1-407); conditions: protein: recombinant; tags: N-terminal GST; dsDNA, one strand shown
# T6 sequence: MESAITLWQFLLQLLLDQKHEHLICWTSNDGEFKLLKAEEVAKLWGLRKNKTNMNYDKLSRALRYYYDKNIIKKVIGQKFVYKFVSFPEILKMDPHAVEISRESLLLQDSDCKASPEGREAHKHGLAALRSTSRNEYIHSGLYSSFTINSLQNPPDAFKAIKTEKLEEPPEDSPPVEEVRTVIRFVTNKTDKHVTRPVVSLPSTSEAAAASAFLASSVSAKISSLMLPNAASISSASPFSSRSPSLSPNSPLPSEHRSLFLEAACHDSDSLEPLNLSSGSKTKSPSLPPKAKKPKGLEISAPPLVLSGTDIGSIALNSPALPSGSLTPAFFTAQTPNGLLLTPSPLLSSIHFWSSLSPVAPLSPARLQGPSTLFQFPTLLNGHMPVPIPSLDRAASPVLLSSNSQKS
# Outline: as §1
# [10] = target: T7, FEV (Homo sapiens, UniProt Q99581 1-238); conditions: protein: recombinant; tags: N-terminal GST; dsDNA, one strand shown
# T7 sequence: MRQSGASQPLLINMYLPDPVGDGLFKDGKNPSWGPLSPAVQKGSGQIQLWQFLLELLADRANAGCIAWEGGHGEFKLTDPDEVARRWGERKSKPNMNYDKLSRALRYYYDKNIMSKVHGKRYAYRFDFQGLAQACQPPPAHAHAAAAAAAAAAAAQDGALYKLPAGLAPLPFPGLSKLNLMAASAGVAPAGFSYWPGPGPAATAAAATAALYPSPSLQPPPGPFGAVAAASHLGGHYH
# Outline: as §1
# [11] = target: ETV5 (Homo sapiens, UniProt P41161 1-510); conditions: protein: recombinant; tags: N-terminal GST; dsDNA, one strand shown
# ETV5, sequence (P41161 whole entry): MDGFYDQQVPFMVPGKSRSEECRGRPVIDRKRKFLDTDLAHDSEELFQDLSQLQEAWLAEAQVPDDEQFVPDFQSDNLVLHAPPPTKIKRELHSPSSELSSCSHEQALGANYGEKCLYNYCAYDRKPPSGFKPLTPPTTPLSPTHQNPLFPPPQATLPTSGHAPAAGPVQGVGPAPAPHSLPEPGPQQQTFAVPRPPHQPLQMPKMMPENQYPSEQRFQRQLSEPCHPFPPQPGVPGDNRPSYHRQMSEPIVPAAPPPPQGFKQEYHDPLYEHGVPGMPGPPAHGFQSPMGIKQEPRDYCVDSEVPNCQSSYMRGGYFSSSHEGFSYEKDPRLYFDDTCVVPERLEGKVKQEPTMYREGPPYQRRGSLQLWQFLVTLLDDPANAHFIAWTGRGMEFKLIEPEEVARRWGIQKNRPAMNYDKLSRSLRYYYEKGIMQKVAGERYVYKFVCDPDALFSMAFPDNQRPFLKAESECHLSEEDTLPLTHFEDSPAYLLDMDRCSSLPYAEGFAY
# Outline: as §1
# [12] = target: HSF1 (Homo sapiens, UniProt Q00613 1-529); conditions: protein: recombinant; tags: N-terminal GST; chain copies: 3; dsDNA, one strand shown
# HSF1, sequence (Q00613 whole entry): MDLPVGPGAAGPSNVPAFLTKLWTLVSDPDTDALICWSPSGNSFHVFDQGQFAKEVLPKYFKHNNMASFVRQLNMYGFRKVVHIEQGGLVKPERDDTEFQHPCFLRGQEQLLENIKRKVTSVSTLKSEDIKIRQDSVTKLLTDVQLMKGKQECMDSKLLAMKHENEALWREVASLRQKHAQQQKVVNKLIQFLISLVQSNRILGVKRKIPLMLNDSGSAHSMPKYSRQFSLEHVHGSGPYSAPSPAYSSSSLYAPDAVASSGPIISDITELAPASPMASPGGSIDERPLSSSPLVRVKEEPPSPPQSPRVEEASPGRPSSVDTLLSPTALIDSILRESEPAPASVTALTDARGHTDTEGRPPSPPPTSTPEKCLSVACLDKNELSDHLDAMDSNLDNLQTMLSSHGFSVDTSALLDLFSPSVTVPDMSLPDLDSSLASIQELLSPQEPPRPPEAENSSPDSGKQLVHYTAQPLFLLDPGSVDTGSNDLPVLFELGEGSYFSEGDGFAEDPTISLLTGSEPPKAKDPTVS
# Outline: as §1
# [13] = target: T8, SPIC (Homo sapiens, UniProt Q8N5J4 1-248); conditions: protein: recombinant; tags: N-terminal GST; dsDNA, one strand shown
# T8 sequence: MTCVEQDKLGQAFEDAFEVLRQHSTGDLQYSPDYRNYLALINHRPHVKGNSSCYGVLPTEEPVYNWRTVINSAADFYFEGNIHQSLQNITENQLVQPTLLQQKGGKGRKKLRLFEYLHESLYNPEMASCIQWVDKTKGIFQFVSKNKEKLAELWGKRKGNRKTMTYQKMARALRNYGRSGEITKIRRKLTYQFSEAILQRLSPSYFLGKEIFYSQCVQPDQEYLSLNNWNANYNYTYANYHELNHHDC
# Outline: as §1
# [14] = target: ELF4 (Homo sapiens, UniProt Q99607 1-663); conditions: protein: recombinant; tags: N-terminal GST; dsDNA, one strand shown
# ELF4, sequence (Q99607 whole entry): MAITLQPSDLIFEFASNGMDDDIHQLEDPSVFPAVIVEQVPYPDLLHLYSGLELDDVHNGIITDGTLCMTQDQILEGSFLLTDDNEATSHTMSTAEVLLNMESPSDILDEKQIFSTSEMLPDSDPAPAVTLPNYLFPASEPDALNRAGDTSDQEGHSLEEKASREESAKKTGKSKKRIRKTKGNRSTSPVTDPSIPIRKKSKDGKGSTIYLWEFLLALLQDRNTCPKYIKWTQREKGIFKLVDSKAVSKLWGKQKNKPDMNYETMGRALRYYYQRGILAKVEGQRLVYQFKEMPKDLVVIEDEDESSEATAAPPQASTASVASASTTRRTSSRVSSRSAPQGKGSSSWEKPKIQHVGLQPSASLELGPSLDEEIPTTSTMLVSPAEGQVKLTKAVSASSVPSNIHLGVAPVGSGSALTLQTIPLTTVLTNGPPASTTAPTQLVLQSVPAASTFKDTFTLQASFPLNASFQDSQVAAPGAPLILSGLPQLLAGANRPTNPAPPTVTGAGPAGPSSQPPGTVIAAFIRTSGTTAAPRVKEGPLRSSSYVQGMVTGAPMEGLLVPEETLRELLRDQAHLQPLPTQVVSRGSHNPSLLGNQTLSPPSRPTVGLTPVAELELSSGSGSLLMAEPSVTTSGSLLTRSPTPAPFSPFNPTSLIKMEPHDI
# Outline: as §1
# [15] = target: T9, ELK4 (Homo sapiens, UniProt P28324-2 1-405); conditions: protein: recombinant; tags: N-terminal GST; dsDNA, one strand shown
# T9 sequence: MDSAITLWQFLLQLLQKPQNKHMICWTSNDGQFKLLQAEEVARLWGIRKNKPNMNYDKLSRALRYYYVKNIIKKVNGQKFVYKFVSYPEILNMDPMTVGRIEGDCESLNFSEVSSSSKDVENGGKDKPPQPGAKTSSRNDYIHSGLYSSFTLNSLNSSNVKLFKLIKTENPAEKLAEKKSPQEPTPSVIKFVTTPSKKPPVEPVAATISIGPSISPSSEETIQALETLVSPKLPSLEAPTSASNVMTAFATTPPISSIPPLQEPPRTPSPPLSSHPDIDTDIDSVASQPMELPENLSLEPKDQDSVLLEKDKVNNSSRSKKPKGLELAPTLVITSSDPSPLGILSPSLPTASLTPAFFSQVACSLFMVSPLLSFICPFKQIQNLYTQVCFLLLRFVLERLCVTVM
# Outline: as §1
# [16] = target: T10, ETV2 (Homo sapiens, UniProt O00321 1-342); conditions: protein: recombinant; tags: N-terminal GST; dsDNA, one strand shown
# T10 sequence: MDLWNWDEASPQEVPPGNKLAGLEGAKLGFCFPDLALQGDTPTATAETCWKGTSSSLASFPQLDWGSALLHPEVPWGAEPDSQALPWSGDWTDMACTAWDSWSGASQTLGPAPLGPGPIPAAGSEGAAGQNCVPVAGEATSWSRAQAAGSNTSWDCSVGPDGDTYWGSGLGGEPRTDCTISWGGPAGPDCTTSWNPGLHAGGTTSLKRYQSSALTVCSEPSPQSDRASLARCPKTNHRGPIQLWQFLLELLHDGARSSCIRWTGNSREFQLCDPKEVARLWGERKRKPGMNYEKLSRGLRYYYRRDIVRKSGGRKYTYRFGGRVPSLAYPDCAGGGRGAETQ
# Outline: as §1
# [17] = target: T11, ELF3 (Homo sapiens, UniProt P78545 1-371); conditions: protein: recombinant; tags: N-terminal GST; dsDNA, one strand shown
# T11 sequence: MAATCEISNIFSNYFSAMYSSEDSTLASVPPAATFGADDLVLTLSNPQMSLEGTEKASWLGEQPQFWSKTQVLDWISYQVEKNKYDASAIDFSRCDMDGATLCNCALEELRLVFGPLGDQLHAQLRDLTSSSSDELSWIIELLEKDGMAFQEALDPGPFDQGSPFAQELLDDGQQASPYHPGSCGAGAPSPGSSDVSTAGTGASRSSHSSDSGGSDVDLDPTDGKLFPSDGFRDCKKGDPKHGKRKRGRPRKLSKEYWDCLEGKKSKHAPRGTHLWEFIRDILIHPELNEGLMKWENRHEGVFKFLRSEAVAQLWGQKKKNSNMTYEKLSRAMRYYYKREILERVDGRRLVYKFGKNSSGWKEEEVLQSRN
# Outline: as §1
# [18] = target: CRX (Homo sapiens, UniProt O43186 1-299); conditions: protein: recombinant; tags: N-terminal GST; dsDNA, one strand shown
# CRX, sequence (O43186 whole entry): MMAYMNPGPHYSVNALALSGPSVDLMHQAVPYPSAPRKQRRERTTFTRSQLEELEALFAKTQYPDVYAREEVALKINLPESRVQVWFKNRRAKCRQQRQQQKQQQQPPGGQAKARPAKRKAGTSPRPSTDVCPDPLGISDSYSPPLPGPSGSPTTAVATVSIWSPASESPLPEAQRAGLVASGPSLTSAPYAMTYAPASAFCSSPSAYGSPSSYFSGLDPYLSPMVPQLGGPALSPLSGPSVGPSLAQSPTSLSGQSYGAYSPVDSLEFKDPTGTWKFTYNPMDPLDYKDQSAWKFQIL
# Outline: as §1
# [19] = target: ETV1 (Homo sapiens, UniProt P50549 1-477); conditions: protein: recombinant; tags: N-terminal GST; dsDNA, one strand shown
# ETV1, sequence (P50549 whole entry): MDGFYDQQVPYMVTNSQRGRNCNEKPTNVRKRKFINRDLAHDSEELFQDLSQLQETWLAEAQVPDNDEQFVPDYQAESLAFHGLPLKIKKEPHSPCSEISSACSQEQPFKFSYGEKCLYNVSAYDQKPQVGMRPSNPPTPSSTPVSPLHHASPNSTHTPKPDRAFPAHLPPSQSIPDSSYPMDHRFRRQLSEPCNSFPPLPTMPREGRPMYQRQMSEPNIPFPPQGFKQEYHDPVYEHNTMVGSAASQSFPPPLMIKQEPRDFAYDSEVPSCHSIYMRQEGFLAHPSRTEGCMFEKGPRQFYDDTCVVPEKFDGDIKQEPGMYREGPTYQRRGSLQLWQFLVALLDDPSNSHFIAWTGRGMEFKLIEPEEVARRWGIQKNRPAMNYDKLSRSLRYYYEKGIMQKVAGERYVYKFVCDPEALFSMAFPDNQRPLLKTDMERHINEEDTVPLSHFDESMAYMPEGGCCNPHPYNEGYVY
# Outline: as §1
sequence,measurement,setting,value
CCGAAT,binding signal,[1],"1.23 fold enrichment (6-mer frequency, TF over GST control)"
same,binding signal,[2],"1.1 fold enrichment (6-mer frequency, TF over GST control)"
same,binding signal,[3],"1.25 fold enrichment (6-mer frequency, TF over GST control)"
same,binding signal,[4],"1.07 fold enrichment (6-mer frequency, TF over GST control)"
same,binding signal,[5],"1.22 fold enrichment (6-mer frequency, TF over GST control)"
same,binding signal,[6],"1.24 fold enrichment (6-mer frequency, TF over GST control)"
same,binding signal,[7],"1.2 fold enrichment (6-mer frequency, TF over GST control)"
same,binding signal,[8],"1.22 fold enrichment (6-mer frequency, TF over GST control)"
same,binding signal,[9],"1.14 fold enrichment (6-mer frequency, TF over GST control)"
same,binding signal,[10],"1.16 fold enrichment (6-mer frequency, TF over GST control)"
same,binding signal,[11],"1.14 fold enrichment (6-mer frequency, TF over GST control)"
same,binding signal,[12],"1.64 fold enrichment (6-mer frequency, TF over GST control)"
same,binding signal,[13],"1.29 fold enrichment (6-mer frequency, TF over GST control)"
same,binding signal,[14],"1.16 fold enrichment (6-mer frequency, TF over GST control)"
same,binding signal,[15],"1.06 fold enrichment (6-mer frequency, TF over GST control)"
same,binding signal,[16],"1.12 fold enrichment (6-mer frequency, TF over GST control)"
same,binding signal,[17],"1.16 fold enrichment (6-mer frequency, TF over GST control)"
same,binding signal,[18],"1.33 fold enrichment (6-mer frequency, TF over GST control)"
same,binding signal,[19],"1.19 fold enrichment (6-mer frequency, TF over GST control)"
